# Measurements: PubChem BioAssay AID602248 (The Scripps Research Institute Molecular Screening Center, 2012)
# Hit rate of the full screen: of about 360,000 compounds, about 1,700 (0.47%) were called active. Rule as the data show it: active = activation above about 15%; inactive = the rest. Many of the other results were omitted from the sample, so actives are more common in it than they were.
# Experiment: counter-screen for M1 agonists: effect in parental CHO-K1 cells (AID 602248);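 also: untransfected CHO-K1 host cells lacking M1 receptor as counterscreen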
# Settings: Fluo-8 calcium fluorescence, at 3 µM, active compounds read high, scaled to maximal ATP response, vehicle zero
row,Structure (SMILES),activation
1,COCCN(C(=O)CCC(=O)Nc1nccs1)C(C(=O)NCCC(C)C)c1ccc(F)cc1 (centres undefined),0.22% (inactive)
2,CCOC(=O)c1c(C)oc(C)c(C(=O)OCC)c1=O,0.16% (inactive)
3,CCOC(=O)c1ccc(N=C2SC(C(=O)NC)CC(=O)N2CCc2ccccc2)cc1 (centres undefined),0.37% (inactive)
4,Cc1ccc(S(=O)(=O)N2CCC3(CC2)OCCO3)c(C)c1,0.97% (inactive)
5,Cc1cc(F)ccc1S(=O)(=O)Nc1ncnc2scc(-c3ccc(F)cc3)c12,0.74% (inactive)
6,O=C(OCc1ccccc1)N1CCC2CC1c1ccc(-c3ccc4c(c3)OCO4)cc12 (centres undefined),1.17% (inactive)
7,Cc1ccc(S(=O)(=O)N(C)c2ccc(OCC(=O)NC3=NCCS3)cc2)cc1,22.6% (active)
8,CC(C(=O)N1CCc2ccccc21)N(C)CC(=O)Nc1ccc(F)cc1 (centres undefined),1.77% (inactive)
9,COc1ccc(C(=O)OCC(=O)Nc2cccc(C(C)=O)c2)cc1OC,2.14% (inactive)
10,CC(=O)N1CCC(N(C(=O)Nc2ccc(Cl)cc2)C(C)C)CC1,1.09% (inactive)
11,CC(=O)c1c(C)[nH]c(C(=O)COC(=O)CCOc2ccc(C)cc2)c1C,7.01% (inactive)
12,COc1ccccc1N1CCN(c2ncnc3sc(C)c(-c4ccccc4)c23)CC1,0.5% (inactive)
13,COc1ccccc1N1CCN(C(=O)c2cn(-c3ccccc3)nc2-c2cccnc2)CC1,4.25% (inactive)
14,COc1ccc(-n2ncc3c2CC(C)(C)CC3NC(=O)CCc2c(C)nn(C)c2C)cc1 (centres undefined),2.09% (inactive)
15,COc1ccccc1CCC(=O)NNC(=O)c1ccncc1,0.44% (inactive)
16,COCCNc1ncnc2c1nc1n2CCCC1,0.47% (inactive)
17,Cc1ccc(N)cc1-n1c(C)ccc1C,0.3% (inactive)
18,CC(C)(O)C#Cc1ccc(CNC[C@H]2O[C@@H](n3cnc4c(=O)[nH]c(N)nc43)[C@H](O)[C@@H]2O)s1,0.21% (inactive)
19,Cc1ccc(S(=O)(=O)N(Cc2cc3ccccc3[nH]c2=O)CC2CCCO2)cc1 (centres undefined),5.14% (inactive)
20,Cn1c(N)cc(=O)n(C)c1=S,-0.09% (inactive)
21,COc1ccc(OC)c(NC(=O)C2CCCN2S(=O)(=O)c2cccc3nsnc23)c1 (centres undefined),0.61% (inactive)
22,Cc1cc(OCC(=O)NC2CCN(C)CC2)ccc1[N+](=O)[O-],23.7% (active)
23,Cc1ccc(NC(=O)CC2S/C(=N/N=C3\CCCc4ccccc43)NC2=O)cc1 (centres undefined),12.4% (inactive)
24,COC(=O)[C@@H]1C[C@@]2(O)[C@H](O)[C@H](O)[C@H](O)C[C@H]2N1Cc1ccc(C)s1,0.11% (inactive)

row,Structure (SMILES),activation
1,Cc1c(Cl)cccc1NC(=S)N(Cc1ccccc1)Cc1cccnc1,0.16% (inactive)
2,O=C(NCc1ccccc1)C1CCCN(S(=O)(=O)c2cccs2)C1 (centres undefined),0.58% (inactive)
3,NC(=O)c1ccsc1NC(=O)COC(=O)COc1ccc(C=O)cc1,16.2% (active)
4,CCOC(=O)C1(Cc2cccc(OC)c2)CCN(C(C)CC(C)(C)O)CC1 (centres undefined),13.4% (inactive)
5,CN(Cc1cccnc1)C(=O)c1cc(COc2ccc3ncccc3c2)on1,17.9% (active)
6,Cc1cc(OCC(=O)Nc2c(C)n(C)n(-c3ccccc3)c2=O)ccc1[N+](=O)[O-],0.08% (inactive)
7,Nc1c(C(=O)c2cccs2)sc2nsc(SCCN3CCCCC3)c12,69.8% (active)
8,Cc1scc(C(=O)NNC(=S)NCc2ccccc2)c1C,1.16% (inactive)
9,CCOC(=O)C1CCN(Cc2nnc(-c3cccc(Br)c3)o2)CC1,16.3% (active)
10,COc1ccc(S(=O)(=O)N2CCOCC2)c(C)c1C,0.55% (inactive)
11,COC(=O)c1ccc(CSc2ccc3nnc(-c4ccccc4)n3n2)o1,2.77% (inactive)
12,CC(=O)N1CCN(c2ccc(NCc3ccc(C(C)C)cc3)cc2)CC1,-0.13% (inactive)
13,CCC1(C)Cc2c(sc3nc(SC)[nH]c(=O)c23)CO1 (centres undefined),18.7% (active)
14,COc1ccc(-c2ccc3c(c2)C2CC3CCN2CCC#N)cc1 (centres undefined),4.03% (inactive)
15,CN(c1ccc(OCC(=O)NC2=NCCS2)cc1)S(=O)(=O)c1ccc(F)cc1,6.36% (inactive)
16,Cc1nn(CC2CC2)c(=O)n1N(C)c1ncc(C(F)(F)F)cc1Cl,1.05% (inactive)
17,CC(C)NC(=O)C1(C)CCCCN1Cc1cccc(C(F)(F)F)c1 (centres undefined),-0.34% (inactive)
18,CCCCC(=O)NCc1ccc(F)cc1,-0.33% (inactive)
19,O=C(NNC(=S)NC(=O)c1cn(-c2ccccc2)nc1-c1ccccc1)c1ccncc1,29.6% (active)
20,CCCOc1ccc(N2CC(C(=O)Nc3ccccn3)CC2=O)cc1 (centres undefined),-0.06% (inactive)
21,O=C(/C=C/c1c(F)cccc1Cl)Nc1nn[nH]n1,22% (active)
22,O=C(Nc1ccc2ccccc2c1)/C(=C\c1ccc2c(c1)OCO2)NC(=O)c1ccco1,1.3% (inactive)
23,Cc1ccc(C)c(S(=O)(=O)N2CCN(c3ncnc4sccc34)CC2)c1,15.9% (active)
24,O=C(COc1ccc(F)cc1Br)NCC1COc2ccccc2O1 (centres undefined),0.07% (inactive)

row,Structure (SMILES),activation
1,Cc1c(NS(=O)(=O)c2cc(C(=O)NCCc3ccc(F)cc3)cc(Cl)c2Cl)c(=O)n(-c2ccccc2)n1C,-0.45% (inactive)
2,Cc1nc(NC(CC(C)C)C(=O)O)c2nc(C)oc2n1 (centres undefined),-0.16% (inactive)
3,COc1ccc(C(=O)NC(=S)NNC(=O)CCc2ccccc2)cc1,21.1% (active)
4,O=C(O)CCCC(=O)Nc1ccc(Oc2cccc(C(F)(F)F)c2)nc1,0.38% (inactive)
5,CN(C)c1ccc(CSc2ccccc2)cc1,-0.35% (inactive)
6,CN(C)c1ccc(C(CNC(=O)c2ccc(F)cc2)c2c[nH]c3ccccc23)cc1 (centres undefined),0.33% (inactive)
7,Cc1nc2cc(C(F)(F)F)ccc2n1CCNc1nc(-c2cc(Cl)c(N)c(Cl)c2)cs1,-0.4% (inactive)
8,c1ccc2c(c1)OCC(CNc1ncnc3nc[nH]c13)O2 (centres undefined),109% (active)
9,COc1ccc(Cl)cc1S(=O)(=O)N1CCC(O)(c2ccc(Cl)cc2)CC1,0.66% (inactive)
10,COC(=O)c1c(C)c(C)nc(N)c1C#N,0.12% (inactive)
11,OCC1(Cc2ccccc2C(F)(F)F)CCN(Cc2ccncc2)CC1,1.74% (inactive)
12,O=C(CSc1nncn1-c1cccnc1)N1CCOCC1,0.39% (inactive)
13,COCc1cc(C)nc2sc3c(=O)n(-c4cccc5ccccc45)nnc3c12,0.44% (inactive)
14,O=C(NC1CC1)C1=C[C@H](c2c[nH]c3ccccc23)C[C@H](OCc2ccc(CO)cc2)O1,-0.26% (inactive)
15,O=C(O)c1ccc(S(=O)(=O)N2CCOCC2)o1,-0.58% (inactive)
16,CCN1/C(=C\c2ccc3ccccc3[n+]2CC)Sc2cc(C)ccc21,22.8% (active)
17,O=C(NCc1ccccc1)C1CCCN(c2nc3ccsc3c(=O)s2)C1 (centres undefined),18.9% (active)
18,CCc1nnc(NC(=O)CSc2nnnn2-c2cccc(C(C)=O)c2)s1,-0.49% (inactive)
19,NS(=O)(=O)c1ccc(NC(=O)COC(=O)CCc2c[nH]c3ccccc23)cc1,2.12% (inactive)
20,CC(=O)Oc1ccc(Cn2c(C)c(C(=O)NCc3ccc(C#N)cc3)sc2=O)cc1,31.7% (active)
21,O=C1NC[C@H](CCCCN2C[C@H](Cc3ccc(O)cc3)N(CCc3ccccc3)C(=O)C2=O)N(CCc2ccccc2)C1=O,0.62% (inactive)
22,Cc1ccc(Cc2cncc(O)c2)cc1S(=O)(=O)O,0.27% (inactive)
23,Oc1ccc2ccc3cccc[n+]3c2c1,25.3% (active)
24,Cc1cc(=O)n2nc(N3CCCC(C(=O)NCc4ccc(Cl)cc4)C3)sc2n1 (centres undefined),0.13% (inactive)

row,Structure (SMILES),activation
1,COc1cc(OC)c(S(=O)(=O)Nc2ccccc2C(=O)O)cc1S(=O)(=O)Nc1ccccc1C(=O)O,15.1% (active)
2,O=C(NNC(=S)NCc1ccccc1)c1ccc(OC(F)F)cc1,15.8% (active)
3,O=S(=O)(Nc1ccccc1)c1ccc(NS(=O)(=O)c2cccs2)cc1,1.02% (inactive)
4,CC(C)C(=O)NCC(c1cccs1)S(=O)(=O)c1ccc(F)cc1 (centres undefined),2.59% (inactive)
5,O=C(COC(=O)c1ccc(Cl)nc1)NCc1ccc2c(c1)OCO2,1.56% (inactive)
6,CS(=O)(=O)N(CC(=O)Nc1ccc(F)cc1F)c1cccc([N+](=O)[O-])c1,0.11% (inactive)
7,COc1cc(OC)c(-n2cc(-c3ccc(Cl)cc3)[nH]c2=O)cc1Cl,25.2% (active)
8,COCCCNC(=S)NC(=O)c1ccc([N+](=O)[O-])cc1,0.19% (inactive)
9,COc1ccc(C(=O)OCC(=O)c2ccc(C)c(S(=O)(=O)N3CCOCC3)c2)cc1OC,15.7% (active)
10,CCOC(=O)[C@]12CCC=C1N(Cc1cccc3ccccc13)C(=O)[C@H](CC(=O)NCc1cccc(C(F)(F)F)c1)C2,0.16% (inactive)
11,Cc1ccc(NC(=O)C(C)c2cccc(C(=O)c3ccccc3)c2)cc1 (centres undefined),3.5% (inactive)
12,CCN1C(=O)C(=O)N(CC(=O)Nc2cc(C)ccc2C)C1=O,0.48% (inactive)
13,Cn1c(Nc2ccc(F)cc2)nc2cc(-c3ccsc3)sc2c1=O,1.38% (inactive)
14,CC(=O)c1ccc(NC(=O)C(C)NCc2ccc(Cl)cc2)cc1 (centres undefined),0.45% (inactive)
15,COc1ccc(NC(=O)CSc2ccc(-c3ccco3)nn2)c(OC)c1,0.21% (inactive)
16,CN(C)c1ccc(/C=N/NC(=O)c2ccc(Cn3cc(Br)cn3)o2)cc1,0.99% (inactive)
17,NC(=O)C1=C[C@@H](c2csc3ccccc23)C[C@@H](OCc2ccc(CO)cc2)O1,5.09% (inactive)
18,COC(=O)c1ccc(SCc2ccccc2)nc1,-0.21% (inactive)
19,Nc1cc(=O)n(Cc2ccccc2)c(=O)n1Cc1ccccc1,0.11% (inactive)
20,COc1cccc(N2CCN(C(=O)C3CCCN(S(=O)(=O)c4cnc[nH]4)C3)CC2)c1 (centres undefined),0.46% (inactive)
21,OCCN1CCN(c2ncnc3c2ncn3[C@H]2CN(Cc3ccco3)C[C@@H](CO)O2)CC1,0.92% (inactive)
22,CC(C)C(=O)Nc1ccc2c3c(cccc13)CC2,-0.06% (inactive)
